The list is not random: actives were taken first. Their share in the collection is about 2.4%.
D2 PAM-1 = positively modulates the human D2 dopamine receptor allosterically; 340,000 tested, 0.34% active; P14416; potentiation, % at 10 µM; HEK293 T-REx D2, calcium flux, EC20 dopamine potentiation;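 active means potentiation over 3 SD above the plate norm, cut at about 30% in these data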; further: 0% is about no effect
Target sequence (P14416 whole entry, looked up): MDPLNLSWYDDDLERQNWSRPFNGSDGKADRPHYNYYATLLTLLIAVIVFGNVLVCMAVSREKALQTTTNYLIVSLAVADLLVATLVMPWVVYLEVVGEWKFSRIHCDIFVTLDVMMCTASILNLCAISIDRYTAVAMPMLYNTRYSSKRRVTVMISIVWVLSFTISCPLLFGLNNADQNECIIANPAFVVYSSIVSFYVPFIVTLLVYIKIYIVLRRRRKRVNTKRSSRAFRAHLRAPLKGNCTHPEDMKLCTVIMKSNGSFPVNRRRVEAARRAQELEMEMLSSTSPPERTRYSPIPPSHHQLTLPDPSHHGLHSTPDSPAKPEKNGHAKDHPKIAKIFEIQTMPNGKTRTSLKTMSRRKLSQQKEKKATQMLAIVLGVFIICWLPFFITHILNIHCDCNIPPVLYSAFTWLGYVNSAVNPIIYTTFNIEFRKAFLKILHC
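Cells plated with tetracycline inducer and held overnight at 30 C; calcium dye loaded 30–90 min at room temperature; baseline taken, compound added and read 180 s; EC20 dopamine then added and read 180 s.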
D2 antagonist = D2 dopamine receptor (human) antagonism; inhibition, % at 10 µM; HEK293 TREx D2 cells, calcium flux, dopamine EC80; AID 485344; 340,000 tested, 2% active; in the data active means inhibition above about 30%; inactive means below that, where a call was filed; further: 0% is about no effect
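Measurement of antagonist activity uses fluorescent calcium dye in inducible HEK293 T-REx D2 cells: 10 s baseline, compound addition with 180 s read, EC80 dopamine addition with a further 180 s read.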
D2 ag-1 = activates the human D2 dopamine receptor; P14416; DiscoveRx PathHunter D2 beta-arrestin, luminescence, 90 min; 100% = 57 uM dopamine signal; activation, % (no concentration beside the values); 360,000 tested, 0.084% active; AID 624465; in the data active means activation above about 40%
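DiscoveRx PathHunter D2 beta-arrestin cells (2,100/well) attached overnight, then compound-stimulated 90 min at 37 C in HBSS/10 mM HEPES/0.1% Tween-20 buffer; beta-galactosidase complementation read by luminescence after 1 h at ambient temperature. Dopamine 57 uM final (EC100) as control.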
D2 PAM-2 = human D2 receptor positive allosteric modulation; DiscoveRx D2 beta-arrestin cells, luminescence, 90 min; 100% = 57 uM dopamine signal; potentiation, % (no concentration beside the values); 360,000 tested, 0.23% active; P14416; in the data active means potentiation above about 50%
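D2 cells co-treated with compound plus 50 nM dopamine (EC20) for 90 min at 37 deg C to detect potentiation. Beta-arrestin recruitment was read as enzyme-fragment luminescence after 1 h at ambient temperature. Full response was set by 57 uM dopamine.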
D2 ag-2 = activates the human D2 dopamine receptor; P14416; HEK293 T-REx D2 cells, calcium flux agonist mode; activation, % at 2 µM; 340,000 tested, 0.53% active;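 active means activation over 3 SD above normal in the single-dose calcium agonist read, cut at about 30% in these data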; further: 0% is about no effect
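Agonism scored from kinetic calcium signal (1 read/sec, 180 s) following compound pin transfer, after a 10 s baseline. Cells: HEK293 Trex line expressing inducible D2 receptor coupled to calcium, dye-loaded after overnight culture at 30 C.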
Active calls of the source: *; ? = inconclusive; nt = no result shown; ! = a repeat was not active.

SMILES	D2 PAM-1	D2 antagonist	D2 ag-1	D2 PAM-2	D2 ag-2
CCO[C@H]1OC(C(=O)Nc2ccccc2)=C[C@@H](c2csc3ccccc23)[C@@H]1CCCO	3	-17	-1	-1	0
Cc1cc(Br)ccc1OCCOCCN1CCCC1	-15	43*	-1	-86	0
COc1ccc(C2Nc3ccc(Br)cc3C(c3ccccc3)N2CC(=O)O)cc1 (stereo not drawn)	-19	61*	-7	-47	0
CC1(c2ccccc2Cl)NC(=O)N(CC(=O)Nc2ccc(N3CCOCC3)cc2)C1=O (stereo not drawn)	nt	nt	0	0	nt
CCS(=O)(=O)Nc1ccc2[nH]c(=O)[nH]c2c1	-7	33*	-5	1	3
Cc1cc(C)n2[nH]c(=O)cc2n1	nt	nt	0	1	nt
Cc1oc(-c2cccs2)nc1CN1CC[C@@](O)(c2ccccc2)[C@H]2CCCC[C@@H]21	-9	14	-1	-14	0
CN1CCN(/C=N/c2sc3c(c2C#N)CCCCC3)CC1	1	-15	-1	-26	-1
Cc1ccc(C)c2[nH]c(=O)c(CN(Cc3cccs3)C(=S)NCc3ccco3)cc12	6	53*	0	-8	2
Cc1cccc(-n2c(=O)c3c(n4cnnc24)-c2ccccc2CC32CCCCC2)c1	41*	31*	-2	-2	0
O=C(c1ccco1)N1CCN(C(=O)C2CC(=O)N(c3ccc(Cl)cc3)C2)CC1 (stereo not drawn)	0	11	-5	-3	-1
Cc1ccc(C2CCN(C(=S)Nc3cccc(C)c3)C2)cc1 (stereo not drawn)	75*	8	-3	-12	-1
Cc1ccccc1NC(=O)CSc1nc2ccc(NC(=O)c3ccccc3)cc2s1	-7	nt	nt	nt	nt
COc1ccc2c(c1OC)OCC2C (stereo not drawn)	nt	nt	-3	-8	nt
CCOC(=O)c1c(C)[nH]c(C)c1S(=O)(=O)NCC1CCN(Cc2ccccc2OC)CC1	-24	33*	-6	-30	-1
COc1ccc2c3c(cccc13)N(C)N=C2C	8	-1	7	56*	0
Cc1cc(OCC(O)CN2CCc3ccccc3C2)ccc1Cl (stereo not drawn)	-23	79*	10	-23	0
COc1ccccc1N1CCN(C(=O)CCc2c[nH]c3ccccc23)CC1	5	45*	-5	-1	0
CCOC(=O)C1=CCN(S(=O)(=O)c2ccccc2Cl)C1c1cccc(F)c1 (stereo not drawn)	nt	nt	3	3	nt
Cc1cc(N2CC(=O)N(CCc3ccccc3)C(=O)C2)n2ncnc2n1	-7	32*	0	-3	0
O=C(Nc1ccc(Cl)cc1Cl)N1CCN(c2ncccn2)CC1	0	-14	-3	3	6
O=C(NC(=S)NC1CCN(Cc2ccccc2)CC1)c1ccc(F)cc1	18	7	-6	-20	3
COc1cc2nc(/C=C/c3ccc(N(C)C)cc3)sc2cc1SC	-4	24	-3	-8	67*
CCOC(=O)c1c(C)n(C)c2ccc(OC)c(NC(=O)CN3CCSCC3)c12	1	-12	-4	-8	0
Cc1ccc(-n2nnc3c(SCC(=O)NCC4CCCO4)ncnc32)cc1 (stereo not drawn)	nt	46*	3	-2	-1
SMILES	D2 PAM-1	D2 antagonist	D2 ag-1	D2 PAM-2	D2 ag-2
COc1cccc(NC(=O)c2ccc3c(c2)CCCC3)c1	-6	-5	0	-20	0
O=C(CNC(=O)c1ccco1)NCC(=O)OCc1c(F)cccc1Cl	13	-2	2	4	1
Cc1ccc2nc(SCC(=O)N3c4ccccc4CC3C)c(C)cc2c1 (stereo not drawn)	32*	3	-4	-26	1
Cc1ccc(NC(=O)CSCn2nnc3c(=O)[nH]c(Cc4ccc(F)cc4)nc32)c(C)c1	7	nt	nt	nt	-1
CCOC(=O)c1ccc(NC(=S)N(CCCN2CCCC(C)C2)Cc2cccs2)cc1 (stereo not drawn)	-32	40*	-3	-28	3
O=C(CCN1CCN(CC(=O)Nc2ccccc2F)CC1)Nc1ccccc1F	2	6	-3	-33	0
CC(=O)N1CCN(C(c2ccccc2)c2ccccc2)CC1	nt	nt	-3	-6	nt
COC(=O)Cn1c(=NC(=O)c2ccc3c(c2)OCCO3)sc2ccccc21	11	nt	nt	nt	1
COc1cc(C(O)P(=O)(OCC(C)C)OCC(C)C)cc(OC)c1OC (stereo not drawn)	-8	16	-2	9	0
Cc1nc(C(=O)NCC(=O)c2ccccc2)c(C(F)(F)F)o1	-1	32*	-5	-1	0
CC1(C(=O)NNC(=O)c2cccc([N+](=O)[O-])c2)CC1(Br)Br (stereo not drawn)	-4	2	2	-4	0
CCNc1ccc(S(=O)(=O)N2CCCCC2)cn1	4	33*	5	-3	0
CC(=O)c1ccc(Nc2cc(C)nc3nc(Cc4ccc(Cl)cc4)nn23)cc1	-10	nt	nt	nt	-1
CN1C(=O)c2oc3ccccc3c(=O)c2C1c1ccccn1 (stereo not drawn)	32*	4	1	-2	0
CN1CCN(C(c2cccs2)c2nnnn2Cc2ccc(F)cc2)CC1 (stereo not drawn)	8	42*	-3	0	0
CC(C)CN1CCN(Cc2ccc(C#CC(C)(C)O)cc2)CC1CCO (stereo not drawn)	7	33*	-3	-9	1
COc1cc(/C=N/NC(=O)c2c(-c3ccccc3)noc2C)cc(OC)c1OC	-21	56*	7	8	-2
CC1=C(C)CC(C(=O)NC2CCCC2)C(C(=O)O)C1 (stereo not drawn)	5	-4	-2	0	0
CCOC(=O)c1cc(C)[nH]c(=O)c1C#N	7	-17	-1	62*	0
COc1ccccc1CCNC(=O)C(=O)NCC1OCCN1S(=O)(=O)c1ccc(OC)c(OC)c1 (stereo not drawn)	3	-17	6	-1	1
COc1ccc([N+](=O)[O-])cc1NC(=O)C(C)OC(=O)CSC(C)C(=O)Nc1cc(C)on1 (stereo not drawn)	8	36*	-7	-24	0
O=C(OCC(=O)N1CCCc2ccccc21)c1cc(Cl)ccc1O	-6	-12	7	-1	0
Cc1cccc(Nc2nc(N3CCOCC3)nc(N3CCOCC3)n2)c1	5	7	-2	-8	0
O=S1(=O)CC(N2CCN(c3ncccn3)CC2)CN1Cc1ccc(F)cc1 (stereo not drawn)	nt	nt	-3	-3	nt
O=C(NCc1nnc(SCC(=O)N2CCCC2)o1)c1c(F)cccc1F	-8	32*	-3	16	2
N#CC1=C(N)Oc2cc(O)c(Cl)cc2C1c1ccccc1F (stereo not drawn)	-4	-29	8	19	44*
O=[N+]([O-])c1ccccc1OCCCNCc1ccccc1	-17	38*	-4	-19	0
O=C1c2ccc([N+](=O)[O-])cc2S(=O)(=O)N1Cc1ccccc1	20	16	?	72*	-1

From PubChem
